Screening data (PubChem)
Sfp PPTase inh = blocks B. subtilis Sfp PPTase activity | actives 3.5% (n = 310,000) | AID 1490 | Q9F4F7 | Potency, µM, actives largely listed as inhibitors | Biochemical Sfp PPTase activity, qHTS;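 also: the enzyme is Sfp with the accession as filed and its product quenches rhodamine fluorescence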
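With Hepes-Na pH 7.6 buffer containing 10 mM MgCl2, Sfp (15 nM) modified BHQ-2-YbbR (12.5 uM) using rhodamine-CoA (5 uM). Two reads 30 minutes apart at 525/598 nm yielded each well's rate.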
HP1b chromo inh = HP1-beta chromodomain-methylated histone interaction inhibition; P83916; AlphaScreen HP1-beta / biotin-H3K9me3 peptide binding; Potency, µM (series often up to 114 µM), most hits filed as inhibitors; actives 0.56% (n = 390,000); also: nearly all actives have a fitted effect of over 70% in size
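Compound inhibition of the preformed complex between 50 nM HP1-beta and 50 nM biotinylated H3K9me3 peptide was read by AlphaScreen. Buffer was PBS pH 7.4 with 0.01% Tween-20. Incubations ran 30 min at room temperature, with 10 ug/mL donor/acceptor beads.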
JMJD2A Tudor = blocks the human JMJD2A Tudor domain; actives 4.4% (n = 390,000); AlphaScreen JMJD2A-Tudor / H3K4me3 peptide binding; O75164; AID 504339; Potency, µM (highest dose often 114 µM), actives largely listed as inhibitors; also: nearly all actives have a fitted effect of over 50% in size
BAZ2B block = BAZ2B (human) inhibition; Potency, µM (doses to about 114 µM), usual class: inhibitors; Q9UIF8; actives 4.4% (n = 360,000); AID 504333; AlphaScreen BAZ2B-H3K14Ac peptide displacement; also: nearly all actives have a fitted effect of over 60% in size
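AlphaScreen displacement of biotin-H3(5-23)K14Ac peptide (50 nM final) from BAZ2B (50 nM final) in PBS pH 7.4, 0.01% Tween-20; complex preformed 30 min RT, then compounds (top 110 uM) 30 min RT, beads 20 min dark.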
TDP1 block = inhibitors of human tyrosyl-DNA phosphodiesterase TDP1. AID 485290. recombinant TDP1, AlphaScreen DNA substrate cleavage. Potency, µM (titrated, usually from 130 µM), usual class: inhibitors. actives 0.28% (n = 350,000). Q9NUW8; also: nearly all actives have a fitted effect of over 40% in size
Target sequence (Q9NUW8 whole entry, looked up): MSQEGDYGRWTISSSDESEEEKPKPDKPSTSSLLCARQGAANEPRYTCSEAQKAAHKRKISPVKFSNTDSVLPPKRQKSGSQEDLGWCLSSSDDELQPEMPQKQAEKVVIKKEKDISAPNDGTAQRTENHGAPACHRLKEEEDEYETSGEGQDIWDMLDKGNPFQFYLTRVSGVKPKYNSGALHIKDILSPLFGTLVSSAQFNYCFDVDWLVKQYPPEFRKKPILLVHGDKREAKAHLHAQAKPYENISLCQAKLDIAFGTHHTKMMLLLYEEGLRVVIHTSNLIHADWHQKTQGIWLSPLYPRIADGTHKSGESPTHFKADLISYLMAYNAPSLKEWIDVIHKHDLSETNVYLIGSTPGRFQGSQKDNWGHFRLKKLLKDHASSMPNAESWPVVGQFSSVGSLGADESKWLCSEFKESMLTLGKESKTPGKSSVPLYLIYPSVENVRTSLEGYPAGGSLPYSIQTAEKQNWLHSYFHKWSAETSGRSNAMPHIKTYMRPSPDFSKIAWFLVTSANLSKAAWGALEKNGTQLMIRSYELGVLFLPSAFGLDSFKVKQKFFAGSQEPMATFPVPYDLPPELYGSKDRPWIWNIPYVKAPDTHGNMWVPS
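AlphaScreen read-out: signal falls as enzyme removes the 3' tyrosine-FITC from a 5'-biotinylated DNA oligo (15 nM, 5 min, RT). Enzyme was E. coli-made recombinant Tdp1 at 1 nM, exposed to compound for 15 min beforehand; beads 10 ug/ml, 10 min.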
G9a inh = G9a (human) methyltransferase inhibition. Potency, µM (series often up to 102 µM), hits mostly inhibitors. AID 504332. G9a H3K9 monomethylation, AlphaScreen, 2 h. Q96KQ7. actives 8.8% (n = 350,000); also: nearly all actives have a fitted effect of over 75% in size
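Signal arises when biotinylated H3K9 peptide, once monomethylated, bridges streptavidin donor and antibody-captured acceptor beads. Enzyme at 20 nM was preincubated 15 min with test compounds; peptide 500 nM and SAM 20 uM then reacted for 2 h.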
A number is an active result; 0 = inactive; ? = inconclusive; - = no result given; [ ] = another dose, or the depositor's remark. A selection: hits, their analogues and other compounds. The true share with any hit is near 12%. Calls follow the shape of the dose curve; as a rule, active = well fitted curve in the direction sought with a large enough effect; inconclusive = small, poorly fitted or top-dose-only effect, or another doubt; inactive = no such curve, though single readings can be large; an effect the other way counts as inactive or inconclusive.

SMILES | Sfp PPTase inh | HP1b chromo inh | JMJD2A Tudor | BAZ2B block | TDP1 block | G9a inh
N#Cc1cccc(OC2=NS(=O)(=O)c3ccccc32)c1 | - | - | 35.5µM | - | 0 | -
COc1ccc(C(C)=O)cc1COC(=O)CCNS(=O)(=O)c1ccc(C)cc1 | - | 0 | 0 | 0 | 0[0.505 µM] | 50.1µM
CCCN(C(=O)CSc1cc(-c2ccccc2)c2ccc(OC)cc2n1)C1CCS(=O)(=O)C1 (configuration not stated) | 0 | 0 | 0 | 0 | 0 | 0
CC(=O)NC(CC(=O)Nc1ccc(S(=O)(=O)N2CCCCC2)cc1)c1ccccc1 (configuration not stated) | 0 | 0 | 0 | 0 | 0 | 0[12.7 µM]
COC(=O)[C@H](Cc1ccccc1)NC(=O)O[C@H]1C(=O)c2cc(OC)ccc2O[C@@H]1c1ccc(OC)c(Br)c1 | 0 | - | - | - | 0 | -
Cn1c(CC(=O)Nc2ccc(Cl)c(Cl)c2)n[nH]c1=S | 0 | 0 | 0 | 0 | 0 | 14.1µM
COc1ccccc1OCCCCN1CCCCC1 | 0 | 0 | 0 | 0 | - | 0
CN(CC(=O)Nc1cccc(Cl)c1)S(=O)(=O)c1ccc2[nH]c3c(c2c1)CCCC3 | - | 0 | 0 | 0 | 0 | ?
CSc1nc2cc(C)nn2c(-c2ccccc2)c1C#N | 0 | 0 | 0 | 0 | 0 | 0
COc1ccc(C2=C(N3CCN(c4cccc(C)c4C)CC3)c3ccccc3C2=O)cc1 | - | ? | 5µM | 2.2µM | 0 | 3.2µM
Cc1cccc(NC(=S)N/N=C/c2c[nH]c3ccccc23)c1 | 0 | ? | ? | 50.1µM | 0 | 0
CC1CCCN(S(=O)(=O)c2ccc(NC(=O)Cc3ccc(S(=O)(=O)N4CCOCC4)s3)cc2)C1 (configuration not stated) | - | 0 | 0 | 0 | - | 3.98µM
Cc1[nH]n(-c2ccccc2)c(=O)c1C(=O)c1cccc(F)c1 | 0 | 0 | 0 | 0 | 0 | -
Cc1ccccc1-c1nc2c(=O)n(C)c(=O)nc-2n(C)n1 | - | 0 | 0 | - | 0 | -
Cc1ccc(-c2ccc3nnc(SCC(N)=O)n3n2)cc1 | 0 | 0 | 0 | 0 | 0 | 44.7µM
CC(C)(O[C@@H]1O[C@H](CO)[C@@H](O)[C@H](O)[C@H]1O)[C@@H]1CC=C(C(=O)O)CC1 | - | 0 | 0 | 0 | 0 | 0[2.33 µM]
COc1ccc(OC)c(NC(=O)CCCSc2ccccc2)c1 | 0 | 0 | 0 | 0 | 0 | 0
CC(C)(C)S(=O)(=O)/C(C#N)=N/Nc1ccc(Cl)cc1 | 0 | 0 | ? | ? | 0 | 35µM
CCc1ccc(-n2c(=O)c3c(C)c(C(=O)N(C)C)sc3n(Cc3ccccc3C#N)c2=O)cc1 | - | 0 | 0 | 0 | 0 | 0
CC(C)N(C(=O)CSc1nnc(Cn2nnc3ccccc32)n1C)C(C)C | 0 | 0 | 0 | 0 | 0 | 0[12.7 µM]
CN(C)CCNC(=O)c1cccc2ccc(-c3ccc(-c4ccccc4)cc3)nc12 | - | 0 | 56.2µM | - | - | -
COc1cc(OC)cc(C(=O)NCC(=O)OCC(=O)Nc2ncc(Cl)cc2Cl)c1 | 0 | 0 | 0 | 0 | 0 | 70.8µM
COc1ccc(NS(=O)(=O)c2ccc(NC(=S)NCC3CCCO3)cc2)cc1 (configuration not stated) | 0 | 0 | 0 | 0 | 0 | 0
O=C(CN1C(=O)S/C(=C/c2cccs2)C1=O)N1CCCC1 | - | 0 | 0 | ? | 0 | 0
O=C(COc1ccc([N+](=O)[O-])cc1)Nn1cnnc1 | 0 | 0 | 0[11.4 µM] | - | 0 | ?
SMILES | Sfp PPTase inh | HP1b chromo inh | JMJD2A Tudor | BAZ2B block | TDP1 block | G9a inh
COCCn1nnnc1C(c1cccc(C(F)(F)F)c1)N1CCOCC1 (configuration not stated) | 0 | 0 | 0 | 0 | 0 | ?
COC(=O)C1CCN(C(=O)COC(=O)c2cc(-c3ccccc3)nc3ccc(OC)cc23)CC1 | - | 0 | 0 | 0 | 28.2µM | 0[12.7 µM]
S=C(NCc1cccs1)Nc1cccc2ccccc12 | 0 | 0 | 0 | ? | 0 | 0
COc1cccc(NC(=O)CN(C)C(=O)c2ccc(-c3ccc(Cl)cc3)o2)c1 | - | 0 | ? | ? | - | 0[2.33 µM]
CN(CC(=O)Nc1c(Cl)cccc1Cl)C(=O)Cc1ccc2c(c1)CCC2 | - | ? | 0 | 0 | 0[0.505 µM] | 3.5µM
COc1cc(N/N=C(\C)c2ccc(N)cc2)nc(-c2ccccc2)n1 | 0 | 0 | 0 | 32µM | 0 | 45µM
O=c1cc(CO)oc(C(Nc2ccccn2)c2ccsc2)c1O (configuration not stated) | 22.4µM | - | - | ? | 0 | 2µM
COc1ccc(/C=C2/SC(=S)N(Cc3ccccc3)C2=O)cc1O | 0 | 0 | ? | 0 | - | 0
